Experimental data taken from PubChem BioAssay (NCATS).
“And” between values parts separate entries of the source, which are not always exact repeats. Equal values may be shown once. Records with an inconclusive call do not appear. A call without a number means that no potency is given here. The source made the active and inactive calls. Unless noted, the call rests on the fitted dose curve; in most records, active means well fitted curve in the direction sought with a large enough effect; inconclusive means small, poorly fitted or top-dose-only effect, or another doubt; inactive means no such curve, though single readings can be large; an effect the other way counts as inactive or inconclusive.

How the values were obtained:
[1] = biological target: Catechol O-methyltransferase (Homo sapiens) (UniProt P21964); test: Confirmatory Screen for Target Class Profiling of Small Molecule Inhibitors of Methyltransferases (AID 1745852); settings: MTase-Glo luminescence, SAH detection, recombinant enzyme; measured here: COMT max response; stronger effect = lower value
Sequence of Catechol O-methyltransferase (Homo sapiens) (P21964 whole entry, looked up): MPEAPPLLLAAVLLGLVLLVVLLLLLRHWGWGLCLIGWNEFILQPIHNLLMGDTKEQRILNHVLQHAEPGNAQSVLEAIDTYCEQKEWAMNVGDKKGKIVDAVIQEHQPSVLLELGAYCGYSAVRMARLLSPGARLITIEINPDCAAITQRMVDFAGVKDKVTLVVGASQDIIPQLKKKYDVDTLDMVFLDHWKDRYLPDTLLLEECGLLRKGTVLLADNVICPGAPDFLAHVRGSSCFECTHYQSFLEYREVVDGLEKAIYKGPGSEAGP

[2] = biological target: Guanidinoacetate N-methyltransferase (Homo sapiens) (UniProt Q14353); test: as above; settings: MTase-Glo luminescence, SAH detection, recombinant enzyme; at 57.3 µM (top of the series)
[3] = biological target: Nicotinamide N-methyltransferase (Homo sapiens) (UniProt P40261); test: as above; settings: MTase-Glo luminescence, SAH detection, recombinant enzyme; measured here: NNMT max response; stronger effect = lower value
Sequence of Nicotinamide N-methyltransferase (Homo sapiens) (P40261 whole entry, looked up): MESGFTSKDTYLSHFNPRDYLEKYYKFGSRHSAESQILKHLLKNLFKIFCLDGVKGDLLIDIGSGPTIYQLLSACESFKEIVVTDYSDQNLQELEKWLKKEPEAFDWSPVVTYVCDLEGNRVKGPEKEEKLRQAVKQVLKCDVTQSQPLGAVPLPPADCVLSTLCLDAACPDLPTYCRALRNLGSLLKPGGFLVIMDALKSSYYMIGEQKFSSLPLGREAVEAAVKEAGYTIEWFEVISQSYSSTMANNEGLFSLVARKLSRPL

[4] = biological target: Phenylethanolamine N-methyltransferase (Homo sapiens) (UniProt P11086); test: as above; settings: MTase-Glo luminescence, SAH detection, recombinant enzyme; measured here: PNMT max response; stronger effect = lower value
Sequence of Phenylethanolamine N-methyltransferase (Homo sapiens) (P11086 whole entry, looked up): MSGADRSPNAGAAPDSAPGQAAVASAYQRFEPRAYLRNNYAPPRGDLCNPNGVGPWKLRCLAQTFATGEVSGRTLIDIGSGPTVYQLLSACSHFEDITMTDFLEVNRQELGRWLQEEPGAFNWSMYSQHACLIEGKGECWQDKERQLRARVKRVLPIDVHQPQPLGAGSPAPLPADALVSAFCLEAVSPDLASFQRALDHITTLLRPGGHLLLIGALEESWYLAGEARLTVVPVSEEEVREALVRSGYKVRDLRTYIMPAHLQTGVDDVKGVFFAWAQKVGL

[5] = biological target: Metallo-beta-lactamase type 2 (Klebsiella pneumoniae) (UniProt C7C422); test: qHTS to identify inhibitors of the New Delhi Metallo-beta-lactamase (NDM): assay validation screen against the NCATS LOPAC Collection (AID 1794843);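 further: nitrocefin turnover by NDM-1 measured as 485 nm absorbance at plateau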
Sequence of Metallo-beta-lactamase type 2 (Klebsiella pneumoniae) (C7C422 whole entry, looked up): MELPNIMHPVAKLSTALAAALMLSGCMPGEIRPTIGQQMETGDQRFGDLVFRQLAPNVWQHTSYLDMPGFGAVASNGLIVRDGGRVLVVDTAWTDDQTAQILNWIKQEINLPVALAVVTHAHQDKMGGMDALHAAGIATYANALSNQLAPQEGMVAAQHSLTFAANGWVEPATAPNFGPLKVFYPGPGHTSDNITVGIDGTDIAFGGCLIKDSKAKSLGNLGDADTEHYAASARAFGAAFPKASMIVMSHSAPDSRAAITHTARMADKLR
Procedure, shortened: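 NDM-1 at 2 nM final in 50 mM HEPES pH 7.0 with 1 uM ZnSO4 and 0.01% Tween20 was preincubated with library compounds in DMSO. Nitrocefin (50 uM stock) was then added, and absorbance at 485 nm was read at the kinetic plateau.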

[6] = biological target: Glutathione peroxidase 1 (Homo sapiens) (UniProt P07203); test: Primary qHTS Assay for Inhibitors of Recombinant Selenoprotein Glutathione Peroxidase 1 (GPX1) (AID 1845191); further: nearly all actives have a fitted effect of over 65% in size
Sequence of Glutathione peroxidase 1 (Homo sapiens) (P07203 whole entry, looked up): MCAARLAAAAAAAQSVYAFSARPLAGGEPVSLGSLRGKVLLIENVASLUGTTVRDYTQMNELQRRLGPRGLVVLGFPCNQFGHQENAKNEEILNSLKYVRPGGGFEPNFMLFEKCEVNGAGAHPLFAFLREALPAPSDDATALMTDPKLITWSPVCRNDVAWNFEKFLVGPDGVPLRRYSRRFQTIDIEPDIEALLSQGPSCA
Procedure, shortened: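 Recombinant GPX1 (10 nM final) was preincubated with compound for 30 min at room temperature, then reacted with 1 mM GSH, 0.5 mM CHP, 0.5 mM NADPH and 100 nM glutathione reductase; NADPH fluorescence (340/450 nm) was read at 0 and 15 min.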

[7] = biological target: Phospholipid hydroperoxide glutathione peroxidase GPX4 (Homo sapiens) (UniProt P36969); test: Primary qHTS Assay for Inhibitors of Recombinant Selenoprotein Glutathione Peroxidase 4 (GPX4) (AID 1845192); settings: outcome: dose series up to 50 µM unless noted; further: nearly all actives have a fitted effect of over 65% in size
Sequence of Phospholipid hydroperoxide glutathione peroxidase GPX4 (Homo sapiens) (P36969 whole entry, looked up): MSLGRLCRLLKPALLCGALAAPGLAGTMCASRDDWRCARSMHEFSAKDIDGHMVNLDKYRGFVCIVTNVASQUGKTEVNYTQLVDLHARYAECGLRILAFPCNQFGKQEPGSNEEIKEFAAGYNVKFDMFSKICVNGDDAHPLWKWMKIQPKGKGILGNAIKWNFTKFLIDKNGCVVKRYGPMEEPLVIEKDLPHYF
Procedure, shortened: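 GR-coupled readout: 100 nM GR, 1 mM GSH, 0.5 mM NADPH; NADPH fluorescence (ex 340/em 450 nm) read at t=0 and after 15 min RT. GPX4 200 nM, preincubated 30 min with compound; substrate 0.5 mM CHP.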

[8] = Primary qHTS for inhibitors of nuclear receptor binding SET domain protein 2 (NSD2) in an RCH-ACV wild type WT cells (2C) (AID 1645877); further: nearly all actives have a fitted effect of over 70% in size; further: potency means the concentration at half of the fitted maximal effect
[9] = qHTS drug screen for cell cycle checkpoint inhibitors in PARPi-resistant BRCA-mutant ovarian cancer cell lines. (AID 1963452; calls by dose curve); settings: PEO1/OlaR viability, CellTiter-Glo luminescence, 96 h, stronger effect = lower value
Procedure, shortened: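 PEO1, PEO4 and PEO1/OlaR ovarian cancer cells, 600 per well, exposed 96 h at 37C to a dilution series. Viability read by CellTiter-Glo luminescence, normalized to DMSO and empty wells; activity summarized as Z-AUC.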

[10] = biological target: Rap guanine nucleotide exchange factor 3 (Homo sapiens) (UniProt O95398); test: Confirmatory qHTS for agonist of cAMP-regulated guanine nucleotide exchange factor 3 (EPAC1) (AID 1645881);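 further: EPAC1 catalysed release of BODIPY-GDP from Rap1B seen as fluorescence loss; nearly all actives have a fitted effect of over 75% in size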
Sequence of Rap guanine nucleotide exchange factor 3 (Homo sapiens) (O95398 whole entry, looked up): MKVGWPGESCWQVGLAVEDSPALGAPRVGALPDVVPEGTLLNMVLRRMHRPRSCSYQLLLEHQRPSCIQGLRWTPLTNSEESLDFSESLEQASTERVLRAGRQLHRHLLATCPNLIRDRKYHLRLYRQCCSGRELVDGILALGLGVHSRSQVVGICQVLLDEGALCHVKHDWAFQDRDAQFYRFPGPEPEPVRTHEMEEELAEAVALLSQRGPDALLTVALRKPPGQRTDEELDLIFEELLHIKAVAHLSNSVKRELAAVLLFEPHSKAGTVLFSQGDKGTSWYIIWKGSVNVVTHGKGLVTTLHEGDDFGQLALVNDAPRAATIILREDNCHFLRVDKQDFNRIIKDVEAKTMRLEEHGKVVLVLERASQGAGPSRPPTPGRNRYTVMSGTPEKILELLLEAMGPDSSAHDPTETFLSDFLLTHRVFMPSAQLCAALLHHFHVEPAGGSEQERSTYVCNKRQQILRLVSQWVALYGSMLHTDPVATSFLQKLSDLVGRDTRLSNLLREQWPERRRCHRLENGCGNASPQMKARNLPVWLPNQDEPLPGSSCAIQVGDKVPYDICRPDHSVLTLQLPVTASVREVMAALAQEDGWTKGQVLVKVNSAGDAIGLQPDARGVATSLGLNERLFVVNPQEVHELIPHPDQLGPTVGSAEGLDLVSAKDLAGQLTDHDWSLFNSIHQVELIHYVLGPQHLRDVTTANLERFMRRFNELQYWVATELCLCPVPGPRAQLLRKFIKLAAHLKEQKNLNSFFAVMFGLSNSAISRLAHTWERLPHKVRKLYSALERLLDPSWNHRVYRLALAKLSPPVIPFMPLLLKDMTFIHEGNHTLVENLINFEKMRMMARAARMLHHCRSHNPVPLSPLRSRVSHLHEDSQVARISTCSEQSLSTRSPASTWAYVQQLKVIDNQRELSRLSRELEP

[11] = biological target: Rap guanine nucleotide exchange factor 4 (Homo sapiens) (UniProt Q8WZA2); test: Confirmatory qHTS for agonist of cAMP-regulated guanine nucleotide exchange factor 4 (EPAC2) (AID 1645884);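 further: nucleotide exchange releases bodipy-GDP from Rap1 and this lowers its fluorescence; nearly all actives have a fitted effect of over 65% in size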
Sequence of Rap guanine nucleotide exchange factor 4 (Homo sapiens) (Q8WZA2 whole entry, looked up): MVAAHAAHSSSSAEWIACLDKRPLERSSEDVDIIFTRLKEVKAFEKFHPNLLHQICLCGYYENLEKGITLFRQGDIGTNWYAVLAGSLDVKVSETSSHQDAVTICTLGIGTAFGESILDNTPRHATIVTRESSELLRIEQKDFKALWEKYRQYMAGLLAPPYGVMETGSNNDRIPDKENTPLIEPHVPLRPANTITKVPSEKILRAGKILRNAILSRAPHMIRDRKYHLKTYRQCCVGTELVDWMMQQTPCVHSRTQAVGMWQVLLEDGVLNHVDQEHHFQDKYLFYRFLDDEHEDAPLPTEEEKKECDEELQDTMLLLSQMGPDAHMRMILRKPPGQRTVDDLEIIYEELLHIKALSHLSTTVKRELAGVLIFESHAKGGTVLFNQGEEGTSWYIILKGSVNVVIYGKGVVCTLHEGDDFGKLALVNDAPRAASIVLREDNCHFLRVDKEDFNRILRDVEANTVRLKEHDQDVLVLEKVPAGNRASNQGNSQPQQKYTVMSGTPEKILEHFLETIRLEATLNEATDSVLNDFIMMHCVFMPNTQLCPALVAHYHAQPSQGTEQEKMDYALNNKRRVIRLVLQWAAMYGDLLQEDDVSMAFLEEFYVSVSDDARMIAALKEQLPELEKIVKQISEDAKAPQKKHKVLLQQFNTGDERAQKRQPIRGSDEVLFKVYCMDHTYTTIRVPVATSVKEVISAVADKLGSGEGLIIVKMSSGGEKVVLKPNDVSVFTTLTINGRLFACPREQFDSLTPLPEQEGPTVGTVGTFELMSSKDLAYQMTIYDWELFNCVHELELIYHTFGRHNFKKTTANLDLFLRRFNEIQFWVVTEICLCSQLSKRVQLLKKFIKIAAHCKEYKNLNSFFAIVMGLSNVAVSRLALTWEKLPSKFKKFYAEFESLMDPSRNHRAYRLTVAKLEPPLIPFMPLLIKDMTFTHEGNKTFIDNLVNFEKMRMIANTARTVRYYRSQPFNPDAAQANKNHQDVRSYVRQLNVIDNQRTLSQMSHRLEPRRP

[12] = biological target: Rap guanine nucleotide exchange factor 4 (Homo sapiens) (UniProt Q8WZA2); test: Confirmatory qHTS for antagonist of cAMP-regulated guanine nucleotide exchange factor 4 (EPAC2) (AID 1645885); further: potency means the concentration at half of the fitted maximal effect; nearly all actives have a fitted effect of over 25% in size
[13] = biological target: Rap guanine nucleotide exchange factor 3 (Homo sapiens) (UniProt O95398); test: Counterscreen qHTS for agonist of cAMP-regulated guanine nucleotide exchange factor 3 (EPAC1) (AID 1645889); further: nearly all actives have a fitted effect of over 40% in size
Procedure, shortened: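 Measured: fluorescence of BODIPY-GDP bound to Rap1B, which falls as exchange proceeds. Conditions include 50 uM competing GDP, 5 and 30 min reads, and a later cAMP challenge for antagonist detection.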

[14] = NCATS anti-infectives library activity on HEK293 viability as a counter-qHTS vs the C. elegans viability qHTS (AID 1745854);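 further: HEK293 cells exposed to compounds for 24 hr before the viability read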
Procedure, shortened: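 HEK293 cells (1,500/well) exposed 24 hr at 37C to 1:5 titrations, up to 41.7 uM final; counter-screen to a C. elegans viability qHTS. Viability by CellTiter-Glo luminescence after 10 min at room temperature; digitonin as control.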

[15] = biological target: Luciferin 4-monooxygenase (Photinus pyralis) (UniProt P08659); test: Primary firefly luciferase (FLuc) qHTS assay for identification of artifact compounds. (AID 1845220); further: nearly all actives have a fitted effect of over 60% in size
Procedure, shortened: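 Reaction readout was CCD-imaged luminescence, taken 5 min after adding 10 nM purified firefly enzyme to compound-treated wells holding 10 uM luciferin and ATP in pH 7.6 buffer.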

[16] = Primary fluorescence-based thiol-reactive (MSTI) qHTS assay for identification of artifact compounds. (AID 1845221);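 further: thiol-reactive compounds lower the probe fluorescence signal; nearly all actives have a fitted effect of over 65% in size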
Procedure, shortened: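 qHTS titration of compound; 4 uM MSTI, PBS pH 7.4, 2% DMSO; 1 h RT, dark; fluorescence 525/598 nm; normalized to Acetyl-MSTI and MSTI; 4-parameter Hill fit.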

[17] = test system: Nanoluciferase (engineered Oplophorus gracilirostris luciferase); test: Primary Nanoluciferase (NLuc) qHTS assay for identification of artifact compounds. (AID 1845222);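 further: NLuc secreted into diluted conditioned medium of S16 cells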
Procedure, shortened: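 Concentration-response data were obtained by luminescence after 5 min with Nano-Glo substrate at 1:100. The enzyme was diluted S16 NLuc-expressing cell medium, preincubated with compound for 15 min at RT. Curves were fitted with a 4-parameter Hill model.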

[18] = Primary redox qHTS assay for identification of artifact compounds. (AID 1845223)
Procedure, shortened: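 Amplex Red (25 uM) and HRP (250 mU/mL) in HBSS, with compounds for 15 min, then 250 uM DTT for 30 min, room temperature, dark. Fluorescence 525/598 nm read; normalized to DMSO and 10 uM DA3003; Hill fit.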

[19] = measured here: PEO1 parental Z-AUC

Work on `CN(C)[C@@H]1C(=O)C(C(N)=O)=C(O)[C@@]2(O)C(=O)C3=C(O)c4c(O)ccc(Cl)c4[C@@H](O)[C@H]3C[C@@H]12` yielded an activity [1] of -43.5%, an activity change, negative = inhibition [2] of 8.05% and an activity [3] of -3.56%. For the same molecule, the activity [4] was 2.12%, the Potency [5] was “inactive” and the Potency [6] was “inactive”. For the same molecule, the outcome [7] was “inactive”.

With `CC(C)NNC(=O)c1ccncc1` the Potency [8] was “inactive” and the outcome [7] was “inactive”.

For `c1cnc(N2CCN(Cc3ccc4c(c3)OCO4)CC2)nc1`, the Potency [8] was “inactive” and the Potency [6] was “inactive”.

In the case of `COc1ccc(CN(CCN(C)C)c2ccccn2)cc1`, the Potency [8] is reported as “inactive”, the Potency [6] is reported as “inactive” and the outcome [7] is reported as “inactive”.

For `Nc1ncn([C@@H]2O[C@H](CO)[C@@H](O)[C@H]2O)c(=O)n1`, the Potency [8] was 9.34 µM (active), the Potency [5] was “inactive” and the outcome [7] was “inactive”. For the same molecule, the Z-AUC [9] was 1.1 (inactive), the Z-AUC [9, 19] was 0.0153 and the Z-AUC ([9]; measured here: PEO4 Z-AUC) was -0.332.

For `C[C@]12CC[C@@H]3c4ccc(O)cc4C[C@@H](CCCCCCCCCS(=O)CCCC(F)(F)C(F)(F)F)[C@H]3[C@@H]1CC[C@@H]2O` (stereo partly drawn), the Potency [8] was “inactive” and the outcome [7] was “inactive”.

For `CCOC(=O)C1=C(C)NC(C)=C(C(=O)OC)C1c1cccc(Cl)c1Cl` (stereo not drawn), the Potency [10] was “inactive”, the Potency [11] was “inactive” and the Potency [12] was 49.4 µM (active) and 47.8 µM (active). The outcome [13] was “inactive”, the Potency [5] was “inactive” and the Potency [6] was “inactive”. The outcome [7] was “inactive”.

With `CC(=O)Oc1cc(C(C)C)c(OCCN(C)C)cc1C` the Potency [8] was “inactive” and the Potency [6] was “inactive”.

In the case of `Cc1ccc(=O)n(-c2ccccc2)c1`, the Potency [8] is reported as “inactive”, the Potency [6] is reported as “inactive” and the outcome [7] is reported as “inactive”.

In the case of `CNCCCN1c2ccccc2CCc2ccccc21`, the outcome [14] is reported as “inactive”.

For `OCCN1CCN(CCCN2c3ccccc3C=Cc3ccccc32)CC1`, the outcome [14] was “inactive”.

With `CCCN1C[C@H](CSC)C[C@@H]2c3cccc4[nH]cc(c34)C[C@H]21` the outcome [15] was “inactive”, the outcome [16] was “inactive” and the outcome [17] was “inactive”. The outcome [18] was “inactive”.

For `COc1ccc2c(c1OC)C(=O)O[C@@H]2[C@H]1c2c(cc3c(c2OC)OCO3)CCN1C`, the Z-AUC [9] was 0.757 (inactive), the Z-AUC [9, 19] was 0.922 and the Z-AUC ([9]; measured here: PEO4 Z-AUC) was 0.499.
